# UHRF1 MBD2 ctr: blocks human UHRF1 binding to methylated DNA | Q96T88 | UHRF1 binding to methylated oligo, TR-FRET | inhibition, % at 4.4 µM | 370,000 compounds, 0.75% hits | AID 687016; in the data active means inhibition above about 21%;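 further: UHRF1 SRA domain binding a hemimethylated CpG hairpin DNA probe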
# PLCg1 inh: inhibitors of human phospholipase C gamma1 | inhibition, % at 12.2 µM | AID 720700 | purified PLC-gamma1, fluorogenic substrate, fluorescence | P19174 | 370,000 compounds, 0.84% hits; in the data active means inhibition above about 9.5%
# MBD2 inh: inhibitors of human MBD2 binding to methylated oligonucleotide; 370,000 compounds, 0.31% hits; inhibition, % at 4.4 µM; TR-FRET; Q9UBB5; in the data active means inhibition above about 13%
# Target sequence (Q9UBB5 whole entry, looked up): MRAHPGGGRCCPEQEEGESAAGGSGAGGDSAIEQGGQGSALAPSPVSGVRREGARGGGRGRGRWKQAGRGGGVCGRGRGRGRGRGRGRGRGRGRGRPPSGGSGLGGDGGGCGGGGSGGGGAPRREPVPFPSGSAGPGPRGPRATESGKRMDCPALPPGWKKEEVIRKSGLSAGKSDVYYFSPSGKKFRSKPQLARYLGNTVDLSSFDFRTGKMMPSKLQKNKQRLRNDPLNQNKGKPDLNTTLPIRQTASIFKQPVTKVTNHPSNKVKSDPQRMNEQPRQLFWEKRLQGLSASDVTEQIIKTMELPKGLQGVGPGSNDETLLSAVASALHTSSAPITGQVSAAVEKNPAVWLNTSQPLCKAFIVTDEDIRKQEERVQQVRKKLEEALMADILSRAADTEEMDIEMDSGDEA
# LEDGF integ inh: blocks HIV-1 LEDGF/p75-dependent DNA integration; TR-FRET IN-LEDGF/p75 DNA integration, Eu/Cy5; inhibition, % at 3.7 µM; 370,000 compounds, 0.64% hits;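 active means inhibition above the screen-wide mean plus 3 SD, cut at about 13% in these data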;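 further: signal is the Cy5 over europium emission ratio at 671 and 618 nm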
# PLC-beta3 inh: inhibitors of human phospholipase C beta3; AID 720704; 370,000 compounds, 0.18% hits; inhibition, % at 12.2 µM; Q01970; Purified PLC-beta3, fluorogenic substrate, fluorescence; in the data active means inhibition above about 11%
# IN multimer up: counter-screen for LEDGF/p75 integration inhibitors: HIV-1 integrase multimerization activators; shares compounds with LEDGF integ inh; activation, % at 7.7 µM; AID 1053131; TR-FRET HIV-1 integrase multimerization, biochemical; 2,000 compounds, 17% hits; in the data active means activation above about 8.9%
# TRFRET interf: counter-screen for LEDGF/p75 integration inhibitors: TR-FRET optical interference | shares compounds with LEDGF integ inh | TR-FRET optical interference counterscreen, HIV-1 IN multimerization | inhibition, % at 7.7 µM | 2,000 tested, under 10 active | AID 1053135;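 active means inhibition above the mean over all tested compounds plus 3 SD, which no compound reached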
# IN-LEDGF confirm: confirmation of HIV-1 LEDGF/p75-dependent integration inhibitors. inhibition, % at 3.7 µM. 2,000 compounds, 36% hits. AID 1053136. TR-FRET LEDGF/p75-dependent HIV-1 integration, biochemical. shares compounds with LEDGF integ inh; in the data active means inhibition above about 14%
# A number is an active result; . = inactive; / = not tested or not shown. Shown are actives, neighbours in structure and some others; about 2.3% of the full set was active somewhere.
SMILES,UHRF1 MBD2 ctr,PLCg1 inh,MBD2 inh,LEDGF integ inh,PLC-beta3 inh,IN multimer up,TRFRET interf,IN-LEDGF confirm
O=C(CSc1nnc(-c2cccnc2)n1-c1ccccc1)Nc1ccc(OCc2ccccc2)cc1,.,.,.,.,.,/,/,/
Cc1cn([C@H]2C[C@H](O)[C@@H](CCC(=O)NCc3cccc4ccccc34)O2)c(=O)[nH]c1=O,.,.,.,15.0,.,.,.,.
O=C(Nc1cccc(Cl)c1)O[C@@H]1CC[C@@]23CCCN2C(=O)CCC[C@H]3C1,.,.,.,.,.,/,/,/
COc1ccc(C(=O)N(c2ccc(OC)cc2)S(=O)(=O)c2cccs2)cc1,.,.,.,23.9,.,.,.,.
Fc1ccc(Nc2nnc(C(F)(F)F)s2)cc1Cl,.,.,.,.,.,/,/,/
COc1ccc(-c2cc3ncc(C(C)=O)c(C)n3n2)cc1,.,.,.,24.9,.,.,.,.
COc1ccc(OC)c(S(=O)(=O)Nc2ccc(O)c3ccccc23)c1,.,.,.,23.1,.,.,.,.
CCc1nc2ccc(C(=O)NCc3cccs3)cn2c1N(CCC(C)C)CCN(C)C,.,.,.,14,.,.,.,.
CC1(C(=O)NS(=O)(=O)C2CC2)CCN(C(=O)COc2ccc(Cl)cc2Cl)C1 (centres undefined),.,.,.,13.7,.,.,.,.
COc1ccc(-n2c(SCC(=O)Nc3ccccc3)nc(O)cc2=O)cc1,.,.,.,53.5,.,.,.,.
CC(C)=CCC1=C(OCC(=O)O)C(=O)c2ccccc2C1=O,.,.,.,25,.,.,.,57
Clc1cccc(-c2ccc(C=Nc3ccc(N4CCOCC4)cc3)o2)c1,.,.,.,23.8,.,.,.,.
O=C(Nc1ccccc1N1CCOCC1)c1ccc(F)c(S(=O)(=O)N2CCOCC2)c1,.,.,.,.,.,/,/,/
O=C(/C=C/c1ccco1)Nc1ccccc1C(=O)Nc1cccc(C(=O)O)c1,.,.,.,25,.,.,.,19
COc1cc2c(cc1OC)-c1cc3ccc(OC)c(OC)c3c[n+]1CC2,.,.,.,.,.,/,/,/
COc1ccc(NC(=O)CCCCCN2C(=O)CCC2=O)cc1Cl,.,.,.,.,.,/,/,/
CC1(C(=O)NCc2ccccc2)CN(S(C)(=O)=O)CC(=O)N1CCc1ccccc1 (centres undefined),.,.,.,.,.,/,/,/
CCN(c1ccccc1)S(=O)(=O)c1cc(OC)ccc1OC,.,.,.,52.2,.,.,.,.
Cc1nc2ccc(S(=O)(=O)NCC(=O)NCc3ccc(F)cc3)cc2s1,.,.,.,.,.,/,/,/
O=C(O)COc1ccc2c(c1)O/C(=C\c1cccs1)C2=O,.,.,.,.,.,/,/,/
COc1ccc(C(C(=O)N(C)C2CCCC2)N(Cc2ccc(F)cc2)C(=O)c2csc3ccc(Cl)cc23)cc1OC (centres undefined),.,.,.,.,.,/,/,/
Cc1cccc(/C=N/NC(=O)C(C)Nc2cccc3ccccc23)n1 (centres undefined),.,.,.,31.8,.,.,.,.
COP(=O)(OC)C(NC(=O)OCc1ccccc1)C(C)C (centres undefined),.,.,.,.,.,/,/,/
C=CCn1cnc2c(NCc3ccccc3)ncnc21,.,.,.,89,.,.,.,.
Cc1ccc(NC(=O)Cn2nnc(-c3ccncc3)n2)cc1C,.,.,.,.,.,/,/,/
SMILES,UHRF1 MBD2 ctr,PLCg1 inh,MBD2 inh,LEDGF integ inh,PLC-beta3 inh,IN multimer up,TRFRET interf,IN-LEDGF confirm
CCCc1cc(CN2CCOCC2)c(O)c(CN2CCOCC2)c1O,.,.,.,.,.,/,/,/
CC1=NN(c2ccccc2)C(=O)/C1=C/c1cccc(C)c1,.,.,.,15.9,.,.,.,.
CCOC(=O)c1c(C)[nH]c(C(=O)CSc2nnc(-c3ccncc3)n2CC)c1C,.,.,.,.,.,/,/,/
COCCNC(=O)C[C@H]1CC[C@H]2[C@@H](COc3ccc(NS(=O)(=O)c4ccc(Cl)cc4)cc3C(=O)N2C)O1,.,.,.,.,.,/,/,/
O=c1c2c([N+](=O)[O-])cc([N+](=O)[O-])cc2nc2ccccn12,.,.,.,25,.,.,.,19
COc1ccccc1CN[C@@H]1CC[C@@]23CCCN2C(=O)CCC[C@H]3C1,.,.,.,.,.,/,/,/
C=C1CC2C(=O)N(Cc3cc(OC)ccc3OC)C(C(=O)OCC)(C(=O)OCC)C1N2C(=O)OC(C)(C)C (centres undefined),.,.,.,50,.,.,.,.
COc1cc(-c2[nH]nc3c2C(c2ccco2)C(C#N)=C(N)O3)cc(OC)c1OC (centres undefined),.,.,.,15.9,.,.,.,.
N#CC1=C(N)n2c(s/c(=C\c3ccco3)c2=O)=C(C#N)C1c1ccco1 (centres undefined),41,.,.,38,.,18,.,66
COc1cccc(C(=O)N(CCN2CCOCC2)Cc2ccc(OC)c(OC)c2)c1,.,.,.,.,.,/,/,/
Oc1ccc(NC(=S)Nc2ccc(O)cc2)cc1,.,.,.,16.7,.,.,.,.
COC(=O)Cc1c(C)nc2nc(Cc3ccccc3)[nH]n2c1=O,.,.,.,14,.,.,.,.
C(=C\c1ccc2nncn2c1)/c1ccccc1,.,.,.,14,.,.,.,.
COc1cccc(N2CCN(C(=O)COc3cc(=O)n(C)c4ccccc34)CC2)c1,.,.,.,.,.,/,/,/
Cc1ccc(S(=O)(=O)/N=C2\C=C(Nc3cccc(C(=O)O)c3)C(=O)c3ccccc32)cc1,.,.,.,51.6,.,.,.,63.8
Cn1c(=O)cc(OCC(=O)N2CCN(c3ccccc3Cl)CC2)c2ccccc21,.,.,.,.,.,/,/,/
COc1ccc(CN(C)C(=O)CCNS(=O)(=O)c2ccccc2)c(OC)c1,.,.,.,23,.,.,.,.
Oc1cc(O)cc(C=Cc2ccc(O)c(O)c2)c1,.,.,.,51,.,43,.,42
CC1NC(=O)NC1CCCCCC(=O)Nc1ccc(F)cc1 (centres undefined),.,.,.,84,.,.,.,93
Cc1ccc(C2/C(=C(/O)c3ccc(Br)cc3)C(=O)C(=O)N2Cc2ccco2)o1 (centres undefined),.,.,.,15,.,.,.,16

# Screens deposited in PubChem by The Scripps Research Institute Molecular Screening Center.
